The values that follow come from ChEMBL document CHEMBL4513216, “Probing the Open Global Health Chemical Diversity Library for Multistage-Active Starting Points for Next-Generation Antimalarials” (ACS Infect Dis, 2020).

Each structure is given as a SMILES string. Among all 68,000 compounds or so, about 2,700 (4%) showed an effect of 50% or more. The sample holds strong results, similar compounds and a random draw of the others, so the mix is not that of the screen.

The test system of the assay is Plasmodium berghei. As to the kind of experiment: Screen against P. berghei liver stage (PbLuc), transformed with Luciferase, at 2uM. In kind it is functional, HepG2. Particulars: tested at 2 uM.
For the compound `Cn1c2ccccc2c2ncn(CCN3CCOCC3)c(=O)c21`, the INHIBITION is recorded as 61.75%. The value for `c1cnnc(N2CCCC2CNCc2cccs2)c1` (stereo not drawn) was 23.86%; that for `Cc1cc(C(=O)N(C)C)nc(C2(C)CCCN2c2ccccc2)n1` (stereo not drawn) was 9.9%. As for `CC(C)N1CCC(C(=O)N2CCC(C(O)c3nccn3C)CC2)CC1` (stereo not drawn), the figure is 6.4%; as for `COC(=O)C(C)NC(=O)CSCc1nc(O)c2cc(C(C)C)sc2n1` (stereo not drawn), 52.08%.

Take `O=C(c1ccco1)N1C[C@@H]2CCN(c3cccnc3)C[C@@H]2C1`: the INHIBITION was -19.54%. The value for `COc1cc(CNCC(C)O)cc(Cl)c1OCc1ccc(C)cc1` (stereo not drawn) was 44.51%; that for `CCc1ncc2c(n1)CN(Cc1nnc(Cc3ccccc3)o1)CC2` was -11.33%. As for `Cc1ccc(CC(=O)N2CCCCC2c2nc(C)cs2)cn1` (stereo not drawn), the figure is -39.92%; as for `CC(C)(C)CNCC1(O)CCCN(Cc2ccccc2F)C1=O` (stereo not drawn), 36.66%. As for `Cc1cccc2c1ccn2CCC(=O)O`, the figure is 4.39%; as for `O=C(NCC1CC1)C1CCC2(CCN(C(=O)c3ccncc3)CC2)O1` (stereo not drawn), 52.36%. With `CCN(Cc1cc(F)c(OC)c(Cl)c1)Cc1noc(CC(C)C)n1`, the INHIBITION is recorded as 71.91%. In the case of `CC(CNC(=O)c1c[nH]nn1)Oc1cccc(Br)c1` (stereo not drawn), the INHIBITION was found to be -10.85%. The value for `N#CC1CCCN(c2ncnc3c2CCN(Cc2ccccc2)CC3)C1` (stereo not drawn) was 51.9%; that for `CCOC(=O)c1n[nH]cc1CN1CCCC(N(C)Cc2ccccc2)C1` (stereo not drawn) was 52.3%. As for `CC(=O)N(C)c1nc(CN2CCCC2Cn2nc(C)cc2C)cs1` (stereo not drawn), the figure is -43.47%.

In the case of `COCc1cc(N2CCOC(c3ccc(Cl)c(Cl)c3)C2)ncn1` (stereo not drawn), the INHIBITION is reported as -16.62%. As for `N#CCCN(Cc1ccco1)C(=O)c1ccc(OCC2CC2)cc1`, the figure is -5.51%; as for `CCn1cc(NC(=O)NCC(C)N(C)C)cn1` (stereo not drawn), -3.58%. The value for `COc1cccc2ccc(CN3CCN(c4ccncc4)CC3)nc12` was 65.42%; that for `CN(C)S(=O)(=O)c1csc(C(=O)N2CCC(C(N)=O)CC2)c1` was -0.24%. As for `CN(C)CCOCc1nnc2n1CCN(Cc1ccsc1)C2`, the figure is 20.2%; as for `Cc1cccnc1CNC(=O)CC1C(=O)NCCN1CC(C)(C)C` (stereo not drawn), -26.52%; as for `Cc1ccc2nc(C(=O)N3CCCC[C@]4(C)NC(=O)CCC[C@H]34)cn2c1`, 55.74%.

`CCNC(c1ccc(F)cc1)c1cccnc1` (stereo not drawn): the INHIBITION was -49.8%. `Cc1cccc(N2CCN(CCC(=O)NCc3cnc(C)cn3)CC2)c1`: the INHIBITION was -39.01%. As for `COc1ccc(CN2CCOC[C@H](Oc3cccnc3)C2)cc1`, the figure is 27.04%. For the compound `O=C(O)c1ccn(-c2cccc(NC(=O)c3ccccc3Cl)c2)n1`, the INHIBITION stood at 23.43%. As for `CCCNC(=O)C1CCN(Cc2csc(CC)n2)CC1`, the figure is 36.64%; as for `COc1cc(Cl)c(NC(=O)NCCn2cccc2)cc1OC`, -23.44%; as for `Cc1nc(CO[C@@H]2CN(Cc3cccs3)[C@@H]3COC[C@@H]32)cs1`, 26.01%. The value for `O=C1CC(c2ccc(Cl)c(Cl)c2)c2c(n3ccsc3nc2=O)N1` (stereo not drawn) was 24.44%; that for `COc1cccc(N2CCC(N3C[C@@H](NC(C)=O)[C@H](C(C)C)C3)CC2)c1` was 52.98%; that for `CC(c1ccco1)N(C)C(=O)NCCOc1ccc(C#N)cc1` (stereo not drawn) was -6.73%. The value for `COc1cccc(CC2(C(=O)O)CCN(c3nccs3)CC2)c1` was 50.59%; that for `OC(COCc1cccs1)CSc1nnc2ccccn12` (stereo not drawn) was 45.82%.

As to `O=c1c(NCCNCCO)c(N2CCN(c3ccccc3)CC2)c1=O`, the INHIBITION was -11.72%. Regarding `COC(=O)C(CNC(=O)Nc1nncs1)Cc1cccc(C)c1` (stereo not drawn), the INHIBITION was 12.17%. `CCOc1cccc2c1OCC(=O)N(c1ccc3c(c1)OCCO3)C2`: the INHIBITION was 67.29%. The value for `CCN1CCN(C2CCN(C(C(N)=O)c3ccccc3)CC2)C1=O` (stereo not drawn) was -42.16%; that for `O=C1NCCCC12CCN(c1nc3c(c(C(F)(F)F)n1)CCCC3)C2` (stereo not drawn) was 1.42%. Regarding `CCCn1c(O)nnc1SCC1OCCc2ccccc21` (stereo not drawn), the INHIBITION is -10.86%. As for `CCOc1ccc(NC(=O)N2CCOC(C(N)=O)C2)cc1Cl` (stereo not drawn), the figure is 51.4%; as for `Cc1cc(CN2CCc3nc(C(C)C)nc(O)c3CC2)c(C)s1`, 23.7%. In the case of `O=C(c1cc(C2CCCN(Cc3ccccn3)C2)no1)N1CCCC1` (stereo not drawn), the INHIBITION is recorded as 39.48%. For `CC[C@H]1CN(S(=O)(=O)c2ccc(OC)cc2)CC[C@H]1CC(=O)O`, the INHIBITION was 45.73%. Take `Cc1nc2sccn2c1C(=O)N1CCc2[nH]cnc2C1`: the INHIBITION worked out at -13.03%. The value for `CCc1nsc(NC2CCOC3(CCCC3)C2)n1` (stereo not drawn) was -9.6%. For `COCc1cncc2c1CCN(Cc1ccccn1)C2`, the INHIBITION is on record as 0.3%. The value for `Cc1ncsc1CN1C[C@@H]2COC[C@]2(C(=O)NCc2ccccn2)C1` was -0.27%; that for `CC(C)=CCN1C(=O)[C@@H]2CC[C@H]1CN(Cc1cccnc1N)C2` was 16.01%; that for `Cc1nc(NC(=O)c2nn(-c3ccc(F)cc3C)cc2O)n[nH]1` was 2.82%.
